Screening results as filed in PubChem BioAssay.
Most compounds without a hit are left out; they make up all but 3.1% or so of the library.
LEDGF integ inh = blocks HIV-1 LEDGF/p75-dependent DNA integration | TR-FRET IN-LEDGF/p75 DNA integration, Eu/Cy5 | inhibition, % at 3.7 µM | 370,000 tested, 0.64% active | AID 743269;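 active = inhibition above the screen-wide mean plus 3 SD, cut at about 13% in these data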;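 note: signal is the Cy5 over europium emission ratio at 671 and 618 nm; 0% = plate median of compound wells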
proKLK7 act = activates the human kallikrein-7 zymogen | activation, % at 7 µM | 370,000 tested, 0.9% active | AID 652039 | purified proKLK7, EDANS-DABCYL substrate fluorescence; 100% is mature enzyme control, 0% vehicle | P49862;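 active = activation above the mean of all tested compounds plus 3 SD, computed per campaign excluding outliers beyond control limits, cut at about 13% in these data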
Target sequence (P49862 whole entry, looked up): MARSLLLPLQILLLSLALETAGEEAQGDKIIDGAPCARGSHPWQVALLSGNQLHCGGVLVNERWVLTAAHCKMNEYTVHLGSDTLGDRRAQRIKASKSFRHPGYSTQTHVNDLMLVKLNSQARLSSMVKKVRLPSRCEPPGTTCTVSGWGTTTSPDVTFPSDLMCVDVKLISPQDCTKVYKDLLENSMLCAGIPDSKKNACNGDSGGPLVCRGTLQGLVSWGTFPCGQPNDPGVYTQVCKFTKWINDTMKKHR
Neddyl block = blocks human cullin neddylation; P61081+Q13564; TR-FRET cullin neddylation, biochemical; calls only at 25 µM; 360,000 tested, 0.58% active; in the data active = inhibition above about 36%
UHRF1 binding = UHRF1 methyl-DNA binding inhibition; Q96T88; UHRF1 binding to methylated oligo, TR-FRET; inhibition, % at 4.4 µM; 370,000 tested, 0.75% active; AID 687016;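 note: UHRF1 SRA domain binding a hemimethylated CpG hairpin DNA probe; 0% = median of test compound wells and 100% = reference inhibitor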
MBD2 DNA inh = blocks human MBD2 binding to methylated DNA; 370,000 tested, 0.31% active; TR-FRET, MBD2 binding to methylated oligonucleotide; inhibition, % at 4.4 µM; Q9UBB5; in the data active = inhibition above about 13%
Rin1 Abl inh = blocks binding of human Rin1 to Abl; P00519+Q13671; TR-FRET Rin1/Abl binding, biochemical; inhibition, % at 7.35 µM; 360,000 tested, 0.4% active; in the data active = inhibition above about 5%, passing the limit was not always enough
UHRF1 DNA bind = counter-screen for MBD2 inhibitors: human UHRF1 methylated DNA binding inhibitors. shares compounds with MBD2 DNA inh. UHRF1 binding to methylated oligonucleotide, TR-FRET. inhibition, % at 4.4 µM. 1,000 tested, 25% active. AID 720530;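 note: UHRF1 SRA domain binding a labeled hemimethylated CpG hairpin DNA; 0% = vehicle only and 100% = reference inhibitor with vehicle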
MBD2 DBD conf = MBD2-DBD methyl-DNA binding inhibition, TR-FRET confirmation. shares compounds with MBD2 DNA inh. TR-FRET MBD2-DBD binding to methylated oligonucleotide. inhibition, % at 4.4 µM. 1,000 tested, 26% active. AID 720531; in the data active = inhibition above about 14%
Numbers without * were called inactive; i = inactive; / = no result given; ! = not active in a repeat. Cut-off read from the data, not from the text of the source, unless noted: active = inhibition above about 21%; inactive = the rest.

SMILES	LEDGF integ inh	proKLK7 act	Neddyl block	UHRF1 binding	MBD2 DNA inh	Rin1 Abl inh	UHRF1 DNA bind	MBD2 DBD conf
Cc1ccc(-n2c(SCC(=O)c3ccccc3Br)nnc2-c2ccncc2)cc1	-2	0	/	0	6	/	/	/
C=CCN(CC=C)Cc1c(O)ccc2c1oc(=O)c1ccccc12	0	1	i	16	13*	-6	-1	12
CCc1nnc(NC(=O)CS(=O)(=O)Cc2ccccc2)s1	-1	-1	i	-4	1	1	/	/
Nc1nnc(SCC(=O)Nc2nnc(-c3ccccc3)o2)s1	4	0	i	2	-1	5	/	/
CC(C)CNc1ccc2c(c1)OC[C@H](C)NS2(=O)=O	3	1	/	21*	13*	/	11	4
COc1cccc(OC)c1C(=O)Nc1ccc(N2CCN(C(=O)c3cccs3)CC2)cc1	2	0	i	1	-3	2	/	/
COC(=O)[C@H](CC(C)C)N(Cc1cn(CC2CCCCC2)nn1)S(=O)(=O)c1ccccc1Br	4	1	/	18	17*	/	8	11
Cc1cc(NC(=O)Cc2cccs2)no1	5	0	i	29*	16*	0	25*	19*
CC1(C)S[C@@H]2[C@H](NC(=O)[C@H](N)c3ccccc3)C(=O)N2[C@H]1C(=O)O	52*!	0	i	81*!	47*!	0	77*	31*
CN(C(=O)c1cnccn1)c1c(N)n(Cc2ccccc2)c(=O)[nH]c1=O	-4	0	i	-1	-2	-2	/	/
O=C(Cc1cccc2ccccc12)NN1C(=O)CSC1=S	1	1	i	-2	0	2	/	/
O=C1COc2ccc(C(=O)COC(=O)/C=C/c3ccc(Br)o3)cc2N1	24*	0	i	46*	19*	-1	44*	32*
Cc1ccc(NCCN(C)C)c2c(=O)c3cc(O)ccc3sc12	1	-1	i	-5	13*	-19	10	27*
O=C1CCCCC1Nc1ccc(Br)cc1 (configuration not stated)	-1	0	i	21*	13*	-2	2	1
COc1ccc2c(c1OC)c(=O)n1c3ccc(OC(C)C(=O)NCCN4CCOCC4)cc3c3ccnc2c31 (configuration not stated)	-1	-5	/	43*	36*	-8	52*	50*
CCC1CCc2c([nH]c3ccccc3c2=O)O1 (configuration not stated)	5	0	i	22*	13*	3	6	0
Cc1ccccc1NC(=O)N1CCC(NC(=O)C2CCCCC2)CC1	1	0	i	19	14*	0	6	5
CCOC(=O)CC(=O)CSc1nc(CC)c(C)cc1C#N	-1	6	/	4	-1	-1	/	/
Cc1ccc(C(=O)Nc2ccc(CC(=O)O)cc2)o1	2	0	i	6	3	-2	/	/
Cc1ccc(S(=O)(=O)NCC(=O)OCC(=O)c2ccc(S(=O)(=O)N3CCCCC3)cc2)cc1C	-4	1	i	-1	25*	4	2	4
Cc1nn2c(-c3ccc(S(=O)(=O)N4CCN(CCO)CC4)o3)nnc2c2ccccc12	2	0	/	13	16*	4	3	5
O=C(NCc1ccncc1)C1CCC(=O)N(CCc2ccc(Cl)cc2)C1 (configuration not stated)	1	0	i	49*	24*	2	6	2
CCOC(=O)c1c(C)[nH]c(C(=O)CSc2nc(C)cc(C)n2)c1C	0	1	i	-1	-5	0	/	/
C=C(C)C(=O)Nc1cccc(C2=NOC3(C2)C[C@@H](C(N)=O)N(C(=O)CCCCC)C3)c1 (some centres not stated)	41*	1	/	90*	44*	/	100*	82*
O=C(Nc1c[nH]c(=O)[nH]c1=O)c1cccc([N+](=O)[O-])c1	3	0	i	-1	3	2	/	/
NC1=NC(=O)C(Cc2ccc(Br)cc2)S1 (configuration not stated)	3	-1	i	0	-1	2	/	/
